Only some compounds are listed: those with a hit (about 3.1% of all), similar ones and a draw of the others.
CSC inhib: cancer stem cell viability inhibitors, primary screen, luminescence; cancer stem cell-like cells viability; 300,000 tested, 1.1% active; inhibition, % at 7.5 µM; in the data active means inhibition above about 75%; inconclusive means no clear call, values can overlap the other calls; tested in HMLE shEcad cells
PP1 inh: PP1-alpha phosphatase inhibitors, primary screen, counter-screen for PP5 inhibitor project, biochemical, fluorescence, OMFP substrate, single point; Serine/threonine-protein phosphatase PP1-alpha catalytic subunit (Homo sapiens), P62136; purified PP1alpha; inhibition, % at 6.7 µM; 320,000 tested, 0.9% active;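 active means inhibition above the mean inhibition of all tested compounds plus 3 SD, computed separately for each screening campaign, cut at about 15% in these data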
Target sequence (P62136 whole entry, looked up): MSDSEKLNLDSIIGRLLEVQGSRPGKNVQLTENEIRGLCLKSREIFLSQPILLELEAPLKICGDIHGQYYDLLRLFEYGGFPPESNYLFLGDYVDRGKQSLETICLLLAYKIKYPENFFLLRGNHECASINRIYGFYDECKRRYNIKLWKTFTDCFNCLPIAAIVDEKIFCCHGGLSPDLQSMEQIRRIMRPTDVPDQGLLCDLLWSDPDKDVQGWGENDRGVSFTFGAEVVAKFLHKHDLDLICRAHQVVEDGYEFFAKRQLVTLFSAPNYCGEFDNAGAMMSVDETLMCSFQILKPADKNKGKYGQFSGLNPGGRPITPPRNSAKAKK
Beta apoptosis: inhibitors of cytokine-induced beta cell apoptosis, primary screen, luminescence | 300,000 tested, 0.8% active | INS-1E cytokine-induced death, ATP luminescence, 48 h; percent of positive-control rescue, neutral wells zero | protection from apoptosis, % (test concentration not listed);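 active means Every replicate reaches about 75%, or at least half do and their mean reaches it too, limit read from the data; inconclusive means At least half of replicates reach the limit but their mean does not; inactive means Under half of replicates reach the limit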;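 further: higher means more ATP so stronger rescue from cytokine killing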
PP5 inh: PP5 phosphatase inhibitors, primary screen, biochemical, fluorescence; 320,000 tested, 0.18% active; purified PP5c, OMFP substrate fluorescence; inhibition, % at 6.7 µM; AID 1987, 2009; Serine/threonine-protein phosphatase 5 (Homo sapiens), P53041;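 active means inhibition above the campaign's mean inhibition across all tested compounds plus 3 SD, cut at about 9.5% in these data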
SKKanGAS inh: S. pyogenes SKKanGAS growth inhibitors in kanamycin, primary screen, streptokinase expression inhibitor project, SKKanGAS strain, BacTiter-Glo luminescence; inhibition, % at 7.5 µM; 300,000 tested, 1.3% active; 6 h; AID 1662, 2009;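 active means mean replicate score, as percent of positive control median, at least 50; inconclusive means mean below 50 but one replicate at or above 50; inactive means mean and every replicate below 50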;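 further: strain carries kanamycin resistance gene driven by streptokinase promoter and grows in 40 µg/ml kanamycin; loss of luminescence reflects streptokinase promoter inhibition or plain growth inhibition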
A number is an active result; 0 = inactive; ? = inconclusive; - = not tested or not shown; + = active, no number.

SMILES | CSC inhib | PP1 inh | Beta apoptosis | PP5 inh | SKKanGAS inh
Cc1ccccc1OCCN1C(=O)C(=O)c2cccc(C)c21 | - | 16 | - | 0 | 0
C=CCn1c(N)c(C(=O)Nc2cccc(C)c2)c2nc3ccccc3nc21 | 0 | 0 | 0 | 0 | 51
CCOC(=O)/C=C1/N(C)c2ccccc2C1(C)C | 0 | 0 | 0 | 0 | 0
NCCS(=O)(=O)NC1CCCCC1 | 0 | 0 | 0 | 0 | 66.0
C/C(=N\NC(=O)c1cc2ccccc2cc1O)c1cccs1 | 0 | 0 | 0 | 0 | 71
CCOC(=O)c1ccc(NC(=O)c2cn(CCC#N)nc2-c2ccc3c(c2)OCCO3)cc1 | 0 | 0 | 0 | 0 | 0
CC(=O)c1cccc(NC(=O)CN(C)Cc2ccc(OC(F)F)cc2)c1 | 0 | 0 | 0 | 0 | 0
COc1cccc(/C=N/NC(=O)CN2CC(c3ccccc3)CC2=O)c1O (stereo not given) | 0 | 0 | 77 | 0 | 0
Cc1c(C(=O)N2CCC(Cc3ccccc3)CC2)sc2ncnc(N3CCC(C)CC3)c12 | 0 | 0 | 0 | 0 | 56
c1ccc2sc(SCSc3nc4ccccc4s3)nc2c1 | 0 | 0 | 0 | 0 | 54
Cc1cc2nn(-c3cccc4ccccc34)nc2cc1N | 0 | 0 | 0 | 0 | 0
CC(C)COC(=O)c1ccc(NC(=O)C2C3CCC(C3)C2C(=O)O)cc1 (stereo not given) | 0 | 0 | - | 0 | 0
NS(=O)(=O)c1ccc(N/N=C2/CCCCC2C2CCCCC2)c([N+](=O)[O-])c1 (stereo not given) | + | 0 | 76 | 0 | 77
CC1CC(C)(C)CC2(C1)NC(=O)N(CC(=O)NCc1ccccc1F)C2=O (stereo not given) | 0 | 0 | 0 | 0 | 0
COc1cc(CNCCNC(=O)c2nonc2N)ccc1OCc1ccc(Cl)nc1 | 0 | 0 | 0 | 0 | 0
O=C(COc1ccc(Cl)cc1)Nc1ccc(C(=O)NCc2cccnc2)cc1 | 0 | 0 | 101 | 0 | 0
Cc1cc(C)c2sc(NC(=O)c3ccc([N+](=O)[O-])o3)nc2c1 | 92 | 0 | 0 | 0 | 0
O=c1[nH]c(/C(Cl)=C/c2cc(Cl)ccc2O)nc2cc(Cl)ccc12 | 101 | 0 | 0 | 0 | 0
OCCN(CCO)c1ccc(C(c2ccccc2Cl)c2ccc(N(CCO)CCO)cc2Cl)c(Cl)c1 | 0 | 0 | 0 | 0 | 83
COc1ccc2cc(C(=O)NCc3ccccc3)c(=Nc3ccc(C(=O)O)cc3)oc2c1 | 0 | 0 | 0 | 0 | 59
COc1ccc(N2CCN(C(=O)c3ccccc3)CC2)c([N+](=O)[O-])c1 | 0 | 0 | 0 | 0 | 0
O=C(NC(=S)Nc1ccccc1N1CCOCC1)c1cccs1 | 0 | 0 | - | 0 | 0
COc1ccc(C(=O)NCCNC(=O)c2cnccn2)cc1OC | - | 0 | 0 | 0 | 0
CCCCCCc1cc2cc(C(=O)OCC)c(=O)oc2cc1O | 0 | 0 | 0 | 0 | 56
COc1cc(/C=N/NC(=O)c2cc(-c3ccc4c(c3)OCO4)n[nH]2)ccc1O | 75 | 0 | 0 | 0 | 0
SMILES | CSC inhib | PP1 inh | Beta apoptosis | PP5 inh | SKKanGAS inh
C=C(C)C(=O)Nc1ccc2c(c1)OCCOCCOCCO2 | 0 | 17 | 0 | 0 | 0
O=C(CCNC(=O)c1ccccc1)Nc1cccnc1 | 0 | 0 | 0 | 0 | 0
COc1ccc(/C=N/NC(=O)CSc2nnc(C)n2-c2ccccc2)c(OC)c1OC | 0 | 0 | 0 | 0 | 0
CCCOc1ccc(C(=O)NNC(=O)CCNC(=O)c2ccco2)cc1OC | 0 | 0 | 0 | 0 | 0
CN(C1=NS(=O)(=O)c2ccccc21)c1ccc(OC(=O)c2ccncc2)cc1 | 0 | 0 | 0 | 0 | 0
Cc1nn(-c2ccccc2)c(C)c1-c1cc(C(=O)N/N=C/c2ccc(O)cc2)[nH]n1 | 75 | 0 | 0 | 0 | 0
COc1ccccc1OCc1ccc(C(=O)Nc2ccc(Cl)cn2)o1 | 0 | 0 | 0 | 0 | 0
CCOc1ccc2ncc(S(=O)(=O)c3ccccc3)c(N3CCN(c4ccccc4)CC3)c2c1 | 0 | 0 | 0 | 0 | 0
CSc1ccccc1NC(=O)CN(C)C(=O)COc1cccc2cccnc12 | 0 | - | 0 | - | -
Cc1sc2ncnc(SCc3ccc(C(=O)O)cc3)c2c1C | 0 | 0 | 0 | 0 | 0
CC(=O)Oc1ccc2c(=O)c(-c3nc4ccccc4s3)coc2c1 | 84 | 0 | 0 | 0 | 0
Cc1ccc(S(=O)(=O)N(C)c2ccc(OCc3cccc(C)c3)cc2)cc1 | 77 | 0 | 0 | 0 | 0
Brc1cc(-c2ccccc2)nc(-c2ccccc2)n1 | 0 | 0 | 0 | 0 | 51
CCCSc1nnc(CSc2nc3ccccc3s2)n1-c1ccccc1 | 86 | 0 | 0 | 0 | 0
CCCn1cc(S(=O)(=O)c2ccc(F)cc2)c(=O)c2cc(OCC)ccc21 | 0 | 0 | 0 | 0 | 0
COc1ccc(NS(=O)(=O)c2ccc3nc(COc4ccc5ccccc5c4)[nH]c3c2)cc1 | 0 | 0 | 0 | 0 | 0
Nc1nc(CN2CCC(Cc3ccccc3)CC2)nc(Nc2ccccc2)n1 | 0 | 0 | 0 | 0 | 49.7
O=[N+]([O-])c1cc([N+](=O)[O-])c2oc(-c3ccccc3)c(Br)c2c1O | - | - | - | - | 69
COC(=O)c1c(C)[nH]c(C(=O)OCC(=O)N(CC(C)C)c2c(N)n(Cc3ccccc3)c(=O)[nH]c2=O)c1C | 0 | 0 | 0 | 0 | 67
Nc1c(C(=O)Nc2ccccc2)c2nc3ccccc3nc2n1CCCN1CCOCC1 | 98 | 0 | 0 | 0 | 0
O=C(Nc1cc([N+](=O)[O-])ccc1O)c1cccc(NC(=O)c2ccco2)c1 | 0 | 0 | 0 | 0 | 53
COc1ccc(-c2csc(NC(=O)CSc3nc4ccccc4c(=O)[nH]3)n2)cc1 | - | 17 | 0 | 0 | 0
O=C(O)c1ccc(-c2nc(-c3ccccc3)c(-c3cccs3)[nH]2)cc1 | 0 | 0 | 0 | 0 | 0
C/C(N)=C(/C#N)C(=O)CSc1nc2scc(-c3ccc(F)cc3)c2c(=O)n1C | 0 | 0 | 0 | 0 | 70
Cc1ccc(-c2nnc(N3CCC(C)CC3)c3ccccc23)cc1C | 96 | 0 | 0 | 0 | 0
SMILES | CSC inhib | PP1 inh | Beta apoptosis | PP5 inh | SKKanGAS inh
CS(=O)(=O)c1nc(-c2cccs2)cc(C(F)(F)F)n1 | 100.2 | 0 | 91.1 | 0 | 0
COc1ccccc1N1CCN(C(=O)c2ccc(CSc3ccccc3)cc2)CC1 | 0 | 0 | 0 | 0 | 0
CS(=O)(=O)c1nc(-c2ccc(Br)cc2)cc(-c2ccccc2)c1C#N | 86 | 0 | 0 | 0 | 0
C(=C\c1ccc2ccccc2n1)/c1ccccc1 | 0 | 0 | 0 | 0 | 0
Cc1ccc(NC(=O)CCc2nnc3ccc(NCc4ccco4)nn23)cc1 | 0 | 0 | - | 0 | 0
CC(=O)Cn1c(CN2CCN(C(=O)c3ccco3)CC2)nc2c1c(=O)n(C)c(=O)n2C | 0 | 0 | 0 | 0 | 0

Source: PubChem (several laboratories)
